Screening data: PubChem, The Scripps Research Institute Molecular Screening Center
DAX1 inh-1: DAX1 (NR0B1) inhibition, primary screen; HEK293T StAR-luciferase reporter, SF-1/DAX-1 repression relief; inhibition, % at 6.8 µM; 370,000 compounds, 1.1% hits;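 active = inhibition above the mean over all tested compounds plus 3 SD, cut at about 3.6% in these data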;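 note: 0% = DAX-1 cells with DMSO and 100% = cells lacking DAX-1 with DMSO; higher inhibition means more luminescence from relief of DAX-1 repression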
hcDAF12 agonist: activates DAF-12 receptor from parasite H. contortus; HEK293 hcDAF-12 lit1-tk-luc reporter, luminescence; 0% DMSO, 100% Δ7-dafachronic acid; activation, % at 6.8 µM; 370,000 compounds, 1.4% hits; AID 652067;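 active = activation above the mean of all tested compounds plus 3 SD, cut at about 5.5% in these data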;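 note: 100% = response to 3 µM Δ7-dafachronic acid high control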
AHR act: activates the human aryl hydrocarbon receptor | P35869 | AHR-responsive luciferase reporter cells, luminescence | activation, % at 5 µM | 320,000 compounds, 2.5% hits; in the data active = activation above about 47%;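 note: 0% = vehicle wells and 100% = reference agonist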
ssDAF12 agonist: activators of S. stercoralis DAF-12 nuclear receptor; HEK293 ssDAF-12/GRIP1 lit1-tk-luc reporter, luminescence; % of 3 µM dafachronic acid response; activation, % at 6.8 µM; 370,000 compounds, 1% hits;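 active = activation above the mean over all tested compounds plus 3 SD, cut at about 0.9% in these data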;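 note: 0% = DMSO-only wells and 100% = 3 µM delta7-dafachronic acid wells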
DAX1 inh-2: NR0B1 (DAX1) inhibition | P51843 | 340,000 compounds, 0.99% hits | HEK293 Gal4-DAX1 luciferase reporter, luminescence | inhibition, % at 6.75 µM;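 active = inhibition above the mean over all tested compounds plus 3 SD, cut at about 4.2% in these data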;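 note: 0% = DAX1-transfected cells with DMSO and 100% = empty-vector control cells with DMSO; inhibition shows as a rise in luminescence from relieved DAX1 repression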
Target sequence (P51843 207-470 limits assumed): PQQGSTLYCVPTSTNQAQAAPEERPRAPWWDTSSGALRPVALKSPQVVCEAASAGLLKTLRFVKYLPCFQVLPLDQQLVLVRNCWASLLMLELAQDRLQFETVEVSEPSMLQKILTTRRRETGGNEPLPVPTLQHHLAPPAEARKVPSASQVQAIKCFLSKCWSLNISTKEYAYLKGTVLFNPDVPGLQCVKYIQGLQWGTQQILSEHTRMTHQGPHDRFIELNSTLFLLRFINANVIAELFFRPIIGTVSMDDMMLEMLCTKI
hgDAF12 agonist: agonists of H. glycines DAF-12 nuclear receptor | HEK293 GAL4-hgDAF12 UAS-luciferase reporter, agonist luminescence; normalized to butyrate control | activation, % at 6.8 µM | 370,000 compounds, 1.8% hits | AID 687014;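 active = activation above a cutoff set at the mean of all screened compounds plus 3 SD, cut at about 10% in these data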;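 note: 0% = DMSO wells and 100% = sodium butyrate wells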
Active calls of the source: *; . = no result given. Sampled rows, rich in hits. Any-hit rate of the full collection: about 5.7%.

SMILES	DAX1 inh-1	hcDAF12 agonist	AHR act	ssDAF12 agonist	DAX1 inh-2	hgDAF12 agonist
COc1ccc(NC(=O)c2csc3c2CCCCC3)c(OC)c1	0	3	24	-1	1	1
COc1cccc(OCc2cc(C(=O)N3CCN(C4CCCC4)CC3)no2)c1	0	-1	0	-1	-1	-1
COc1cccc2c1C(=O)c1ccc3ccccc3c1C2=O	.	.	62*	.	3	.
COc1cccc(C(=O)Nc2cccc(-c3ccc(N4CCOCC4)nn3)c2)c1	4.0*	0	-1	-1	1	5
O=C(N/N=C/c1ccco1)c1cc(-c2cccc(Br)c2)nc2ccccc12	-1	-3	50*	-1	-1	0
FC(F)(F)c1nnc2c(Sc3ccccn3)nc3ccccc3n12	0	5.6*	22	0	1	7
O=C(Nc1nnc([C@H]2C[C@H](O)[C@@H](CO)O2)s1)NC1CCCCC1	1	0	.	-1	.	2
Cc1ccccc1C(=O)Nc1ccc2c(c1)OCCO2	3	5	.	1.8*	-3	11*
O=c1[nH]cc(CN2CCOCC2)c(=O)[nH]1	-1	-2	.	-1	0	-2
c1ccc2c(c1)ncn2-c1ncnc2sc3c(c12)CCCC3	-1	-1	2	-1	-1	0
Cc1cccc(C)c1OC(=O)CCN1C(=O)C2C3C=CC(C4CC34)C2C1=O (centres undefined)	0	-2	1	-2	0	2
COc1ccccc1-c1noc(-c2ccncc2)n1	0	0	20	-1	1	5
Cc1c(Cl)cccc1NC(=O)CCN1C(=O)C2CC=CCC2C1=O (centres undefined)	-1	0	0	-1	0	1
C/C(=N/Nc1ncc(Br)cn1)c1ccc(Br)cc1	0	-1	14	-1	2	5
Cc1nc2c(cc1C#N)C(=O)c1ccccc1-2	1	-1	159*	-1	0	-1
Cc1ccc(S(=O)(=O)NC(C)C(=O)OCC(=O)N(C)c2ccccc2)cc1 (centres undefined)	0	2	1	-1	0	-1
COc1ccc(OC)c(NC(=O)COc2cc(O)c3c(c2)OC(C)(C)CC3=O)c1	0	0	.	-1	.	-2
O=C(c1ccc(F)cc1)N1CCC2(CC1)NCCc1[nH]cnc12	0	-1	1	0	1	0
Cc1cc(C)cc(-n2ncc3c2CCCC3NC(=O)c2csnn2)c1 (centres undefined)	4.5*	-4	2	-1	1	4
COCCN(Cc1ccccc1)C(=O)c1cc(-c2ccc(OC)c(OC)c2)nc2ccccc12	-6	-3	29	-2	-1	-8
Cc1c(C(=O)N(C)C(C)c2ccccn2)oc2c(F)cccc12 (centres undefined)	1	-1	54*	-1	1	0
Cc1cc(C(=O)NNc2ccccc2F)no1	0	-1	0	-1	7.2*	-1
Nc1ccc(-c2nnc(-c3ccc(N)cc3)o2)cc1	2	2	25	0	4.4*	7
CCN(CC)C(=O)C(=O)Nc1ccc(OCc2ccccc2)cc1	0	-1	-1	-1	0	12*
COC(=O)c1ccc2nc(-c3cccc(Br)c3)c(Cc3ccsc3)n2c1	3.8*	0	.	-1	.	0
SMILES	DAX1 inh-1	hcDAF12 agonist	AHR act	ssDAF12 agonist	DAX1 inh-2	hgDAF12 agonist
O=C(Nc1ccccc1F)c1oc2ccccc2c1NC(=O)C1CC1	-1	2	57*	-1	0	1
Cc1cccc2cc3c(NC(=O)C(C)C)nn(C)c3nc12	0	0	72*	-1	2	4
Cc1[nH]c2ccccc2c1C(=O)COC(=O)c1ccc([N+](=O)[O-])s1	0	4	8	1.0*	-1	1
O=C1C(Cl)=C(N2CCCCCC2)C(=O)N1c1ccccc1	-1	-2	-14	-2	1	0
CC(=O)c1ccc(NC(=O)C(C)Nc2ccc(Cl)cc2)cc1 (centres undefined)	-1	0	1	-1	0	1
COc1ccc(OCC(=O)NNc2nc3ccccc3s2)cc1	-1	5	17	-1	-1	-6
Cc1ccc(C(=O)NNC(=O)c2ccncc2)cc1[N+](=O)[O-]	-1	-1	1	-2	1	2
Cc1onc(-c2ccccc2)c1C(=O)NNC(=O)c1ccccc1	0	3	12	1.1*	0	0
CCOc1ccccc1CN1CCN(Cc2ccc3cc(F)ccc3n2)CC1CCO (centres undefined)	0	5	.	0	5.4*	2
COc1cc2c(c(OC)c1OC)-c1ccc(OC)c(=O)cc1C(NC(C)=O)CC2 (centres undefined)	1	0	0	0	2	-6
CCS(=O)(=O)N1Cc2ccccc2CC1C(=O)Nc1ccc(OC)c(OC)c1 (centres undefined)	0	0	5	-1	-2	-2
O=C(CSc1ccc(-c2ccccn2)nn1)c1ccc(F)cc1	1	0	8	-2	0	5
Cc1ccc(NC(=O)Cc2nnc(SCC(=O)NC3CCCC3)n2C)cc1	0	6.3*	1	-1	0	-1
C/C(=N\O)C(C)(C)Nc1cccc(F)c1	1	0	-2	-1	5.2*	0
Cc1nc(-c2cccnc2)sc1C(N)=O	0	-2	0	-2	0	3
CCOc1cccc(C(=O)Nc2ccc3c(c2)OCCO3)c1	3	6	11	0.9*	-1	8
Cc1cc(/C=N/NC(N)=S)c(C)n1-c1ccc(Cl)c(Cl)c1	-2	-3	10	-1	-3	0
CCS(=O)(=O)N1CCc2nc(-c3ccccc3)sc2C1	2	3	-4	0	4.9*	12*
COc1ccc(NC(=O)CN(c2ccc(OC)cc2)S(=O)(=O)c2c(C)nn(C)c2C)cc1	0	0	3	-1	0	-2
Cn1nc(-c2ccc(C(=O)NC3CCCCC3)cc2)c2ccccc2c1=O	-1	-1	-9	-1	3	0
O=C(Nc1ccc(NC(=O)c2ccccc2F)cc1)c1cccs1	4.2*	1	-4	0	0	8
O=C(c1ccc(CS(=O)c2ccccc2Cl)o1)N1CCN(c2ccccn2)CC1 (centres undefined)	-1	-1	59*	-2	-2	1
COc1cccc(CCC(=O)N2CCC(n3nccc3NC(=O)C3CCOC3)CC2)c1 (centres undefined)	1	-2	4	-1	0	0
FC(F)(F)c1cnc(Oc2cccc3ccccc23)c(Cl)c1	0	3	18	1.0*	0	2
C[C@@H]1CN([C@H](C)CO)C(=O)CCCn2nncc2CO[C@H]1CN(C)C(=O)c1ccccc1	0	0	.	-1	0	13*
